LMP1 NFkB inh: reduces LMP1-driven NF-kappaB luciferase signal | LMP1-induced NF-kappaB luciferase reporter cells, luminescence | inhibition, % at 12.5 µM | 350,000 compounds, 0.69% hits; in the data active = inhibition above about 41%; inconclusive = no clear call, values can overlap the other calls;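 also: 0% = neutral control wells and 100% = reference inhibitor control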
EWS-Fli inh: EWS/Fli transcriptional activity inhibition | A673 NR0B1-luciferase reporter, viability-normalised | inhibition, % at 12.6 µM | AID 651661 | 350,000 compounds, 0.67% hits;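 active = mean inhibition of at least 50% after viability correction, with every replicate also passing that limit; inconclusive = mean reaches 50% but only one of two replicates passes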;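 also: firefly luciferase signal divided by Alamar Blue viability fluorescence both relative to DMSO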
PAX8 reporter: lowers PAX8-driven luciferase in RMG-I cells | RMG-I TPO-luciferase reporter, SteadyGlo, 24 h | inhibition, % at 12.6 µM | 360,000 compounds, 1.2% hits | AID 652154;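 active = mean replicate inhibition at least 60% with every replicate also reaching 60%; inconclusive = only one of the two criteria is met; inactive = mean below 60% and not all replicates reaching 60%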;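 also: luciferase light reporting Pax8 driven TPO promoter activity; plate controls were median of neutral control wells for no effect and mitoxantrone controls for full effect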
LGR2 inh: blocks bursicon-induced cAMP signaling via Drosophila LGR2; 380,000 compounds, 0.35% hits; inhibition, % at 9.99 µM; HEK293 LGR2, CRE-luciferase, bursicon-stimulated, 4 h;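 active = drop in luminescence signal, shown as inhibition above about 50% in the replicate tests, limit read from the data, passing the limit was not always enough; inconclusive = probably only some replicates passing the limit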;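 also: agonist challenge used bursicon conditioned medium at about half maximal strength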
Shn3 inh set2: Schnurri-3 reporter inhibition in Clone20 osteoblasts; 360,000 compounds, 0.52% hits; Clone20 osteoblast Shn3 3'UTR firefly luciferase, 24 h; inhibition, % at 12.5 µM;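 active = mean inhibition of at least 75% with every replicate also reaching 75%; inconclusive = mean inhibition at least 75% but some replicate below; inactive = mean inhibition below 75%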;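 also: 0% = median of neutral control wells and 100% = pilot-screen positive control compound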
TRPM1 prom inh: inhibitors of MITF-driven TRPM1 promoter in melanoma cells; SK-MEL-5 TRPM1 promoter luciferase, 24 h; inhibition, % at 12.5 µM; 330,000 compounds, 0.83% hits; AID 488899;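 active = mean inhibition across replicates of 60% or more, whatever share of single replicates reaches that level; inconclusive = some that reach 60%, reason not given; inactive = mean inhibition across replicates below 60%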
The depositor's hits bear a star; ? = inconclusive; · = no result given. Rows were chosen to be rich in hits. Some 2.2% of all compounds tested hit in one or more screens of this group.

SMILES	LMP1 NFkB inh	EWS-Fli inh	PAX8 reporter	LGR2 inh	Shn3 inh set2	TRPM1 prom inh
Cc1ccc(NC(=O)c2ccc3c(c2)OCCO3)cc1C	29	40	19	77*	0	7
Clc1cccc(CN2CCc3c([nH]c4ccccc34)C2)c1	12	25	-6	6	1	9
C[C@@H]1CCCCO[C@@H](CN(C)Cc2ccc(Cl)c(Cl)c2)[C@@H](C)CN([C@@H](C)CO)C(=O)c2cc(NS(=O)(=O)c3ccc(Cl)cc3)ccc2O1	·	7	29	6	·	·
N#C[C@H]1[C@H](c2ccc(C#CC3CCCCC3)cc2)[C@H](CO)N1C(=O)Nc1ccc(F)cc1	·	12	92*	10	·	·
Nc1c(N2CCOCC2)cc(Cl)c2nonc12	-1	·	·	·	-13	-9
COc1ccc(-c2cc(C(=O)N3CCN(S(=O)(=O)c4ccccc4)CC3)[nH]n2)cc1	-8	-5	-10	4	-12	-6
COc1cnn(-c2ccc(C)cc2)c(=O)c1SCc1ccccc1	47*	·	·	-37	0	-61
O=C(C[C@@H]1C=C[C@H](NC(=O)CN2CCOCC2)[C@H](CO)O1)NCCc1ccncc1	·	-5	·	-2	·	·
CC1CCN(Cc2ccc(-c3nnn(CC(=O)Nc4ccccc4Cl)n3)cc2)CC1	7	16	-5	-3	87*	-12
CC(=O)[C@H]1CC[C@H]2[C@@H]3C[C@H](C)C4=CC(=O)CC[C@]4(C)[C@H]3[C@@H](O)C[C@]12C	57*	9	-2	-17	35	-22
COCC(=O)Nc1ccc2c(c1)C(=O)N(C)C[C@H](OC)[C@@H](C)CN(C(=O)c1cccnc1)[C@H](C)CO2	·	-19	-39	-4	·	·
NC(N)=N/N=C/c1ccc(OCc2ccccc2)c(OCc2ccccc2)c1	-24	29	-3	15	67	82*
CC1=CC(=NOC(=O)/C=C/c2ccccc2)C=C(C)C1=O	59*	·	·	·	16	2
CC(=O)c1cccc(-c2ccnc3c2CC(C(=O)NCCc2ccccc2)O3)c1 (configuration not stated)	·	54*	1	-1	-14	·
COc1ccc(-c2cc(C(=O)Nc3c(C)n(C)n(-c4ccccc4)c3=O)no2)cc1	-1	5	5	9	·	0
CC(=O)N1c2ccccc2N(Cc2ccc(C)cc2C)C(=O)C1(C)C	11	54*	27	-22	15	21
NC(=O)C1CCN(C2=C(NS(=O)(=O)c3ccc(Br)cc3)C(=O)c3ccccc3C2=O)CC1	-11	0	18	6	-1	68*
C[C@H]1CN([C@@H](C)CO)C(=O)c2cccc(NC(=O)C3CCCCC3)c2O[C@H]1CN(C)S(=O)(=O)c1ccc(Cl)cc1	·	4	2	8	·	·
Cc1ccc(/C=C2/CNC/C(=C/c3ccc(C)cc3)C2=O)cc1	80*	53*	31	55*	-17	91*
CCCC#Cc1ccc([C@@H]2[C@@H](C#N)N(C(=O)C3CCCCC3)[C@H]2CO)cc1	·	14	83*	4	·	·
C[C@@H]1CN([C@H](C)CO)C(=O)c2cc(NC(=O)Nc3ccc(C(F)(F)F)cc3)ccc2O[C@@H](C)CCCCO[C@H]1CN(C)C(=O)NC1CCCCC1	·	17	96*	23	·	·
COc1ccc2c3c([nH]c2c1)[C@H](CO)N(Cc1nccs1)CC31CN(Cc2cccnc2)C1	·	-10	-1	4	·	·
Oc1[nH]c2ccccc2c1N=Nc1c(F)c(F)c(Cl)c(F)c1F	69*	-15	-7	4	-20	·
C[C@@H]1CN([C@@H](C)CO)C(=O)c2cc(NC(=O)CCC(F)(F)F)ccc2O[C@@H]1CN(C)Cc1ccncc1	·	-5	9	-5	·	·
O=C(NC1CCCC1)N1CC2(C1)[C@@H](c1ccccc1)[C@@H](CO)N2S(=O)(=O)Cc1ccccc1	·	1	-2	5	·	·
SMILES	LMP1 NFkB inh	EWS-Fli inh	PAX8 reporter	LGR2 inh	Shn3 inh set2	TRPM1 prom inh
Cc1ccc(C(=O)N2CCN(c3ccc(NC(=O)c4ccc5c(c4)OCCO5)cc3)CC2)cc1	19	15	13	-18	70	47
COc1ccc(CCNC(=O)c2ccc3c(c2)OCCO3)cc1	-17	-31	-135	·	-63	-51
COc1ccccc1Sc1nc(-c2ccccn2)ncc1OC	9	20	-2	7	26	34
CN=C1SC(CC(=O)Nc2ccc(F)cc2F)C(=O)N1/N=C/c1ccc(OC(F)F)c(OC)c1 (configuration not stated)	20	20	15	0	83*	9
COC(=O)c1c2oc(c1C(=O)OC)C(=O)N(C)Cc1cn(nn1)C[C@@H](Cc1ccccc1)NC(=O)N[C@H](CO)CC2	·	-1	-14	·	·	·
Cc1cc(C)n(-c2cc(-n3nc(C)cc3C)ncn2)n1	-7	·	·	·	96*	-6
C[C@H]1CCCCO[C@@H](CN(C)C(=O)Cc2ccccc2)[C@@H](C)CN([C@@H](C)CO)C(=O)c2cc(NC(=O)CCC(F)(F)F)ccc2O1	·	1	-4	6	·	·
CCCCNC(=O)C(Sc1ccccc1)c1ccccc1 (configuration not stated)	3	-9	145*	·	-4	-8
C[C@@H]1CN([C@@H](C)CO)C(=O)Cc2cc(NS(=O)(=O)c3ccc(F)cc3)ccc2O[C@H]1CN(C)C(=O)Nc1ccc2c(c1)OCO2	·	-3	-17	18	·	·
CN(C)CCNC(=O)c1ccccc1	0	·	-4	·	2	15
CC(C(=O)Nc1ccccc1Br)c1ccc([N+](=O)[O-])cc1 (configuration not stated)	10	10	16	8	-6	0
Cc1ccc(-c2cc(-c3ccccc3)no2)cc1	-44	59*	-24	57*	-76	-36
CCOC(=O)N1CCN(C(=O)c2ccc3c(=O)n(Cc4ccc(Cl)cc4)c(=S)[nH]c3c2)CC1	4	·	·	-16	-1	-7
O=C(N/N=C/c1cc([N+](=O)[O-])ccc1O)c1cccc2ccccc12	5	24	69*	5	69	42
COc1ccc(C2/C(=C(/O)c3ccc(C)cc3)C(=O)C(=O)N2C)cc1 (configuration not stated)	-8	·	·	5	4	4
CO[C@@H]1CN(C)C(=O)c2ccc(NC(=O)C3CC3)cc2OC[C@@H](C)N(CCc2ccccc2)C[C@@H]1C	·	3	-7	15	·	·
CCS(=O)(=O)c1ccc(C=NNc2nc3ccccc3o2)cc1	-34	-66	-252	-63	-91	-124
C[C@@H]1CN([C@H](C)CO)C(=O)c2cc(NC(=O)Cc3ccccc3)ccc2O[C@@H](C)CCCCO[C@H]1CN(C)Cc1ccc(Cl)c(Cl)c1	·	9	97*	-5	·	·

Screening data: PubChem, Broad Institute
